Measured values reported in PubChem BioAssay (NCATS).
Values joined by “and” are separate entries in the source; they are usually repeats but may differ in a detail not shown here. Equal entries are not always repeated. Records with an inconclusive call do not appear. Active and inactive are the calls of the source. Unless noted, calls follow the shape of the dose curve; as a rule, active = well fitted curve in the direction sought with a large enough effect; inconclusive = small, poorly fitted or top-dose-only effect, or another doubt; inactive = no such curve, though single readings can be large; an effect the other way counts as inactive or inconclusive.

Experiments:
[1] = qHTS Assay for Lipid Storage Modulators (AID 1519; calls by dose curve); conditions: Drosophila S3 cells, BODIPY lipid droplet/cell ratio, laser cytometry, cells loaded with oleic acid; for activity change, negative = inhibition: at 57.5 µM (top of the series)
How it was run: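 Cells seeded at 5,000 per well were treated with compounds over a concentration series and loaded with oleic acid (400 uM, as added). Lipid droplet fluorescence (488 nm excitation, 500-530 nm channel) was read by laser-scanning cytometry and normalized to 20 uM Triacsin C.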

[2] = molecular target: Ubiquitin carboxyl-terminal hydrolase 1 (Homo sapiens) (UniProt O94782); experiment: Inhibitors of USP1/UAF1: Pilot qHTS (AID 504865);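 also: rhodamine fluorescence freed from ubiquitin-rhodamine substrate followed over time; top concentration of the series differs between compounds; % is scaled to controls: 0 for no effect and ±100 for the full control effect; nearly all actives have a fitted effect of over 35% in size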
How it was run: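 Enzyme-free wells gave the negative control, while test wells held 1nM USP1/UAF1 preincubated with compound for 15 min at room temperature. Ub-Rho at 150nM final started the reaction, and fluorescence at 480/540 nm was recorded kinetically.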

[3] = molecular target: Luciferin 4-monooxygenase (Photinus pyralis) (UniProt P08659); experiment: Biochemical firefly luciferase enzyme assay for NPC (AID 624030);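 also: purified P. pyralis luciferase at 10 nM with luciferin and ATP substrate; 0% = DMSO and -100% = full luciferase inhibition by PTC124 control; nearly all actives have a fitted effect of over 70% in size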
How it was run: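 Direct inhibition of firefly luciferase enzyme (10 nM final, 50 mM Tris Acetate) assessed by luminescence within 5 minutes. Percent activity scaled between DMSO and PTC124 positive control, with concentration-effect curves classified by fit quality and response.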

[4] = qHTS profiling for inhibitors of Plasmodium falciparum proliferation (AID 504749);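 also: 0% = DMSO vehicle and full inhibition = artemisinin control; nearly all actives have a fitted effect of over 60% in size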; conditions: P. falciparum in erythrocytes, SYBR Green DNA, 72 h, at 28.7 µM (top of the series)
How it was run: (§1)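 SYBR Green fluorescence of parasite DNA, read after lysis and overnight dark incubation, measured growth over 72 h in erythrocyte culture at 0.3% parasitemia and 2.5% hematocrit. Data normalised to DMSO and 0.29 uM artemisinin, with plate-drift correction.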

[5] = system: CP238; experiment: as above; conditions: P. falciparum in erythrocytes, SYBR Green DNA, 72 h; series mostly up to 12.8 µM
How it was run: as §1

[6] = system: CP262; experiment: as above; conditions: P. falciparum in erythrocytes, SYBR Green DNA, 72 h; series mostly up to 12.8 µM
How it was run: as §1

[7] = system: CP325; experiment: as above; conditions: P. falciparum in erythrocytes, SYBR Green DNA, 72 h; series mostly up to 12.8 µM
How it was run: as §1

[8] = system: ECU; experiment: as above; conditions: P. falciparum in erythrocytes, SYBR Green DNA, 72 h; series mostly up to 12.8 µM
How it was run: as §1

[9] = system: FAB9; experiment: as above; conditions: P. falciparum in erythrocytes, SYBR Green DNA, 72 h; series mostly up to 12.8 µM
How it was run: as §1

[10] = system: HB3; experiment: as above; conditions: P. falciparum in erythrocytes, SYBR Green DNA, 72 h; series mostly up to 12.8 µM
How it was run: as §1

[11] = system: JCK; experiment: as above; conditions: P. falciparum in erythrocytes, SYBR Green DNA, 72 h; series mostly up to 12.8 µM
How it was run: as §1

[12] = molecular target: Cytochrome P450 3A4 (Homo sapiens) (UniProt P08684); experiment: qHTS Assay for Activators of Cytochrome P450 3A4 (AID 885); also: nearly all actives have a fitted effect of over 65% in size
How it was run: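 CYP3A4 activity: Luciferin-PPXE O-dealkylation, 25uM substrate, 200mM KPO4, RT throughout. Read-out is luciferase luminescence; higher values reflect activation.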

[13] = AP1 Signaling Pathway (AID 357; active = well fitted curve in either direction with a large enough effect, not every such curve was filed as active;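 also: ME-180 reporter cells stimulated with EGF at its EC50 level; % is scaled to controls: 0 for no effect and ±100 for the full control effect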); conditions: ME-180 AP-1-bla reporter, EGF-induced, beta-lactamase ratio, 5 h; at 7.69 µM (top of the series) unless noted
How it was run: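 Cells are seeded overnight, exposed to compound titrations and an EC50 level of EGF for 5 hours at 37 °C, then loaded with CCF4 dye for 2.5 hours. Beta-lactamase activity under the AP-1 element is read as a blue/green ratio.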

[14] = NFAT Signaling Pathway (AID 444; active = well fitted curve in either direction with a large enough effect, not every such curve was filed as active;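 also: carbachol stimulus at about its EC50 of 1 µM final; % is scaled to controls: 0 for no effect and ±100 for the full control effect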); conditions: Jurkat NFAT-bla M1, carbachol, beta-lactamase ratio, 5 h; at 7.69 µM (top of the series) unless noted
How it was run: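 Read-out: CCF4 FRET ratio (460 nm/530 nm) after 1 h RT dye loading, used for %activity and AC50 from titration series. Cells: Jurkat NFAT-β-lactamase/M1 line, treated with compound plus 1 uM carbachol for 5 h, 37 °C.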

[15] = Stat Signaling Pathway (AID 446; active = well fitted curve in either direction with a large enough effect, not every such curve was filed as active;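 also: ME-180 cervical cancer cells given 40 pM IL-6 alongside compound; SIE-controlled beta-lactamase reporter measured as 460/530 nm FRET emission ratio; % is scaled to controls: 0 for no effect and ±100 for the full control effect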); conditions: ME-180 (cervical carcinoma) SIE beta-lactamase reporter, IL-6 stimulated, 5 h; at 7.69 µM (top of the series) unless noted
How it was run: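 Compound effects on IL-6-induced STAT reporter activity were measured in ME-180 cells. After overnight culture, cells were co-treated with 40 pM IL-6 for 5 hrs before beta-lactamase substrate loading at room temperature.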

[16] = molecular target: Glucocorticoid receptor (Homo sapiens) (UniProt P04150); experiment: GR-EFC Redistribution (AID 451; calls by dose curve; also: potency is read from the fitted curve at half-maximal effect); conditions: CHO-K1 GR-EFC translocation, beta-gal luminescence, 2 h
How it was run: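 Translocation of GR-ED fusion to nuclear EA restores b-gal, read by luminescence after 1 h room-temperature detection. Engineered CHO-K1 biosensor cells, 1,000/well, exposed 2 h at 37 C to titrations up to 46 uM final.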

[17] = molecular target: Mitogen-activated protein kinase 10 (Mus musculus) (UniProt Q61831); experiment: JNK3 AlphaScreen Assay (AID 530; active = well fitted curve in either direction with a large enough effect, not every such curve was filed as active;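 also: kinase came from lysate of stimulated human HepG2 cells; signal reports phosphorylation of biotinylated GST-cJun 1-79 at Ser73 with 10 µM ATP; % is scaled to controls: 0 for no effect and ±100 for the full control effect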)
How it was run: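 qHTS titrations with 15 min compound pre-incubation before adding ATP (10 uM final). Read-out: AlphaScreen of Ser73-phosphorylated biotin-GST-cJun using HepG2 lysate JNK3 activated by IL-1β and TNFα.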

[18] = molecular target: 3',5'-cyclic-AMP phosphodiesterase 4B (Homo sapiens) (UniProt Q07343); experiment: qHTS Assay for Inhibitors of PDE-IV (AID 607; active = well fitted activation curve with a large enough effect in the main read-out, with a control signal flat, not every such curve was filed as active; also: % of control where 0% means no effect)
How it was run: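 ACTOne HEK293 cells carry a modified cAMP-gated CNG channel and express endogenous PDE4; plated 1000 cells/well, compounds up to 22.9 uM final. Membrane-potential dye fluorescence (ex 535/em 590) was read; parental cells received 10 uM forskolin + 100 uM RO 20-1724.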

[19] = molecular target: Cytochrome P450 1A2 (Homo sapiens) (UniProt P05177); experiment: p450-cyp1a2 (AID 410; calls by dose curve;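 also: -100% = full effect of reference inhibitor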)
How it was run: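 O-Demethylation of luciferin 6' methyl ether by human CYP1A2 is monitored as luciferase luminescence. Substrate sits at Km (100uM); enzyme is 20nM. Values are scaled to 57 uM furafylline as maximal inhibition.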

[20] = molecular target: Glucocorticoid receptor (Homo sapiens) (UniProt P04150); experiment: GR-GFP Redistribution (AID 450;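 active = compounds whose dose series gives a full or clear partial fitted curve of increased nuclear translocation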; also: potency is read from the fitted curve at half-maximal effect); conditions: U2OS GR-GFP nuclear translocation, laser cytometry, 2 h
[21] = measured here: cell count channel max response
[22] = measured here: lipid channel max response

Glucocorticoid receptor (Homo sapiens), sequence (P04150 whole entry, looked up, the tested form may be a part): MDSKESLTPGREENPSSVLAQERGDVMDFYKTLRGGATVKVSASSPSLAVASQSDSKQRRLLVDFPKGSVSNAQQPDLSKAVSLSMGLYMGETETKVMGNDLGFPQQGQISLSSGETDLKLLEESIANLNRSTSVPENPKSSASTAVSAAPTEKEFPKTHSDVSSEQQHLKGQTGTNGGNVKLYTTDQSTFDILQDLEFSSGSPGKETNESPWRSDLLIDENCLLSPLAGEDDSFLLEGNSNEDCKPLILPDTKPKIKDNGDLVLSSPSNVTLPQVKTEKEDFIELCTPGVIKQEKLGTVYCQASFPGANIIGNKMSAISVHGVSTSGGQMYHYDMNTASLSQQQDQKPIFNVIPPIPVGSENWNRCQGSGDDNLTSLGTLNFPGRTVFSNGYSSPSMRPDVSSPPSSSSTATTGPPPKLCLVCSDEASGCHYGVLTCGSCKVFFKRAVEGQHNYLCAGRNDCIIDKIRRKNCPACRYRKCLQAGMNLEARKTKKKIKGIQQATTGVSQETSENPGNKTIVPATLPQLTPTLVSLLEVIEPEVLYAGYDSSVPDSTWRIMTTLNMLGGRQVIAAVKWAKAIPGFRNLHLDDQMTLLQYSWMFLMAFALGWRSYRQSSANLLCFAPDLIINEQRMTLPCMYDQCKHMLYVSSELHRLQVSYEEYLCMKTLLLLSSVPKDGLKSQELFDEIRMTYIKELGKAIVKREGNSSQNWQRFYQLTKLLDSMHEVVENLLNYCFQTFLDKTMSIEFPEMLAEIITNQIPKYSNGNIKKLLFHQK
Ubiquitin carboxyl-terminal hydrolase 1 (Homo sapiens), sequence (O94782 whole entry, looked up): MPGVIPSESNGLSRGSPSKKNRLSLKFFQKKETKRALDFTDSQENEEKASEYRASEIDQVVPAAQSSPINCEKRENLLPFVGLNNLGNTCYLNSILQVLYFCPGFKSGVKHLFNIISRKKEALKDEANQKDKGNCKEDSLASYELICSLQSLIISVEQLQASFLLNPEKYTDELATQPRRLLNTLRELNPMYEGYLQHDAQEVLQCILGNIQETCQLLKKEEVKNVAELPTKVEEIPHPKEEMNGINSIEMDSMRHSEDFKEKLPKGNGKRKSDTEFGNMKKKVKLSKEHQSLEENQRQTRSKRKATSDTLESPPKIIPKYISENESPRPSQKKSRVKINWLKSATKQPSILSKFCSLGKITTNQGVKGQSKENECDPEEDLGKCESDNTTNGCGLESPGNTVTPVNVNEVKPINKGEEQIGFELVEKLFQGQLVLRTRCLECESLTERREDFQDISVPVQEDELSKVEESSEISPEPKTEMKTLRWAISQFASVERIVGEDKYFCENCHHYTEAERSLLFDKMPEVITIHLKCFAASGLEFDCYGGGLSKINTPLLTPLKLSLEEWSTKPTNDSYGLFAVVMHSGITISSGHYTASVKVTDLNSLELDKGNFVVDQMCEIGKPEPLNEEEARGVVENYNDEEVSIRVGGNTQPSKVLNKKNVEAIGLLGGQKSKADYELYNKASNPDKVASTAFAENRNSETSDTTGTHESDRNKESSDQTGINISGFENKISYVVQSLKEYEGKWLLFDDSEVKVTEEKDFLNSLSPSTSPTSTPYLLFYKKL
3',5'-cyclic-AMP phosphodiesterase 4B (Homo sapiens), sequence (Q07343 whole entry, looked up): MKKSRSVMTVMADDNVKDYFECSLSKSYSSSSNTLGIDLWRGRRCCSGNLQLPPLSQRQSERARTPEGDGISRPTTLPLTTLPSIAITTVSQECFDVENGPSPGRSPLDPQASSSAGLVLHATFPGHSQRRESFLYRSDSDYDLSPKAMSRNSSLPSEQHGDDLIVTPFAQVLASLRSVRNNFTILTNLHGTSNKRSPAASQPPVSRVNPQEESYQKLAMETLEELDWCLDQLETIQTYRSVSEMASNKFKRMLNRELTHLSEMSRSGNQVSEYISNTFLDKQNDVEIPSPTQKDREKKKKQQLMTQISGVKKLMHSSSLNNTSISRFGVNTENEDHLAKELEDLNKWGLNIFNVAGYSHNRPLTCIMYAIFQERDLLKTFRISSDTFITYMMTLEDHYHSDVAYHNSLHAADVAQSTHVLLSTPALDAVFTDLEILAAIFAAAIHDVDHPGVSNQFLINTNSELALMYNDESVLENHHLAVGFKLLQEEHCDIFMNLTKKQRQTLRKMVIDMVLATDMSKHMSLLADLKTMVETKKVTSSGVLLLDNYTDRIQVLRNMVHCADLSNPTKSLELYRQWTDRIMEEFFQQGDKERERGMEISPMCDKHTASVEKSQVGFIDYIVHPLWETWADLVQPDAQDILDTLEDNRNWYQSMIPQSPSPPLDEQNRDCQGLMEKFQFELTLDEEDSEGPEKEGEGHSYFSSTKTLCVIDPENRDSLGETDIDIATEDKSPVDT
Cytochrome P450 1A2 (Homo sapiens), sequence (P05177 whole entry, looked up): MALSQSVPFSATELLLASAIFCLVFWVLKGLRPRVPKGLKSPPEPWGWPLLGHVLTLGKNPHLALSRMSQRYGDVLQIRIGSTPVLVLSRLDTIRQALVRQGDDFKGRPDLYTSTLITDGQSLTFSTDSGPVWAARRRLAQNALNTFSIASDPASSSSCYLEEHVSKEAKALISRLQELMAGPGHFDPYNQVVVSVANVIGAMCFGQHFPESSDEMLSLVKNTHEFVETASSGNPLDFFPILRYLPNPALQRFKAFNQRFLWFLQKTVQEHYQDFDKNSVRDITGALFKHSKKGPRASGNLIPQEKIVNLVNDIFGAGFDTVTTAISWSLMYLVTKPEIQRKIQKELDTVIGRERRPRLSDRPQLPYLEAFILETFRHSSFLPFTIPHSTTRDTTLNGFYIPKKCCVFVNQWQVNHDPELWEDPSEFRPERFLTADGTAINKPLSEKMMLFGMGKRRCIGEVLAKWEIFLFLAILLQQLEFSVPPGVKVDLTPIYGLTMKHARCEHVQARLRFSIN
Luciferin 4-monooxygenase (Photinus pyralis), sequence (P08659 whole entry, looked up): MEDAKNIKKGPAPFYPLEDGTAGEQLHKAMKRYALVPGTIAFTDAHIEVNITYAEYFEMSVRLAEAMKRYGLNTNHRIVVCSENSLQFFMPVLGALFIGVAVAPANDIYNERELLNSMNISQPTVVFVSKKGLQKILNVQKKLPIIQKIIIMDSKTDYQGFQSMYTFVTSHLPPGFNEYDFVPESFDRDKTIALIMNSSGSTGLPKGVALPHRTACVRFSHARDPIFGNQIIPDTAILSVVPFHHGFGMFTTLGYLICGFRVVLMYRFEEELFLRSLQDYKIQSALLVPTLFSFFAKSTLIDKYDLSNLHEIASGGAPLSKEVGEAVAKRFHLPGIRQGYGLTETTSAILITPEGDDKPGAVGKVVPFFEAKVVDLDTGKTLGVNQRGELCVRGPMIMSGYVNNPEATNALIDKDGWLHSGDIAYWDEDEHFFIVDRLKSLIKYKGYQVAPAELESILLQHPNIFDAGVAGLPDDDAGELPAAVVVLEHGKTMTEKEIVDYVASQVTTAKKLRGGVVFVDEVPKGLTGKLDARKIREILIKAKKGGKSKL
Cytochrome P450 3A4 (Homo sapiens), sequence (P08684 whole entry, looked up): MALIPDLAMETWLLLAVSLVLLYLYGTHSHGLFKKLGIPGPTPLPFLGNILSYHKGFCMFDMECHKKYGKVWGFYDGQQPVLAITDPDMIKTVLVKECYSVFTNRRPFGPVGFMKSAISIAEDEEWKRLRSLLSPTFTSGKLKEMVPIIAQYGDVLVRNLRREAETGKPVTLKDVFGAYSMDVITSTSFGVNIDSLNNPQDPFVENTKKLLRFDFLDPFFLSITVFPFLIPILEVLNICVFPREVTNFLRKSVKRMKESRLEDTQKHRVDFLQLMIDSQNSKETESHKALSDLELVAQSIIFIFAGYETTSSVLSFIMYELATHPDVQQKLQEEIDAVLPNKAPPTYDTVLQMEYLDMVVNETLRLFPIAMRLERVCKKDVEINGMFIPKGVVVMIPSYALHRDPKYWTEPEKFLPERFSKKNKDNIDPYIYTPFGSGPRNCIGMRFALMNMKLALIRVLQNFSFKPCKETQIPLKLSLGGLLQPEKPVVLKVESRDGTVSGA

Nc1ccccc1C(=O)CC(N)C(=O)O (stereo unspecified)
activity change, negative = inhibition [1]: 9.57% (inactive) and 2.83% (inactive) | max response [1, 21]: 10.9% and 14.4% | max response [1, 22]: 21.6% and 17.6%

CO/N=C(/C(=O)NC1C(=O)N2C(C(=O)O)=C(CSc3nc(=O)c(O)nn3C)CSC12)c1csc(N)n1 (stereo unspecified)
activity change, negative = inhibition [1]: 7.84% (inactive) and 13.9% (inactive) | max response [1, 21]: 7.61% and 7.25% | max response [1, 22]: 18.4% and 25.1% | Potency [2]: inactive | outcome [3]: inactive | activity, negative = inhibition ([4]; parasite line A): 11.8% (inactive) | activity, negative = inhibition ([4]; parasite line B): 6.03% (inactive) | Potency [5]: inactive | Potency [6]: inactive | Potency [7]: inactive | Potency [8]: inactive | Potency [9]: inactive | Potency [10]: inactive | Potency [11]: inactive

CC(CCC(=O)O)C1CCC2C3C(O)C[C@@H]4CC(O)CC[C@@]4(C)C3CC[C@@]12C (stereo partly specified)
activity change, negative = inhibition [1]: 1.17% (inactive) and 5.02% (inactive) | max response [1, 21]: 13% and 15.4% | max response [1, 22]: 15% and 25.1% | Potency [2]: inactive

O=c1[nH]cnc2c1ncn2C1OC(CO)C(O)C1O (stereo unspecified)
activity change, negative = inhibition [1]: 5.69% (inactive) and -3.39% (inactive) and 2.45% (inactive) | max response [1, 21]: 8.98% and -19.5% and -3.51% | max response [1, 22]: 14% and -19.8% and 0.274% | Potency [2]: inactive | outcome [3]: inactive | activity, negative = inhibition ([4]; parasite line B): 13.3% (inactive) | Potency [5]: inactive | Potency [6]: inactive | Potency [7]: inactive | Potency [8]: inactive | Potency [9]: inactive | Potency [10]: inactive | Potency [11]: inactive

C=C1C2CC[C@@]3(C)C(c4ccoc4)OC(=O)C[C@@]13OC1CC(O)C(C)(C)C(CC(=O)OC)[C@@]12C (stereo partly specified)
Potency [12]: inactive | activity change, negative = inhibition [1]: -26.4% (inactive) and -20.4% (inactive) | max response [1, 21]: 9.22% and 0.891% | max response [1, 22]: -12.6% and -14.6% | Potency [2]: inactive

N#Cc1ccc(CN2CCCC3(CCNCC3)C2)cc1
activity change, negative = inhibition [13]: 6.69% (inactive) | activity change, negative = inhibition [14]: -22.5% (inactive) | activity, negative = inhibition [15]: -0.579% (inactive) | Potency [16]: > 46 µM (inactive) | Potency [17]: inactive | Potency [18]: inactive | activity change, negative = inhibition [1]: 1.45% (inactive) | max response [1, 21]: 12.8% | max response [1, 22]: 18.2%

C[C@@](N)(Cc1ccc(O)cc1)C(=O)O
activity change, negative = inhibition [13]: -8.05% [at 38 µM] (inactive) and -6.78% [at 38 µM] (inactive) | Potency [19]: inactive | activity change, negative = inhibition [14]: -13% [at 38 µM] (inactive) and 8.58% [at 38 µM] (inactive) | activity, negative = inhibition [15]: 3.69% [at 38 µM] (inactive) | Potency [17]: inactive | Potency [18]: inactive | activity change, negative = inhibition [1]: 1.23% (inactive) | max response [1, 21]: 15.7% | max response [1, 22]: 18.3% | Potency [2]: inactive

O=C(c1cc(C(F)(F)F)cc(C(F)(F)F)c1)N1CCC2(CC1)CN(Cc1ccccc1)C2
activity change, negative = inhibition [13]: -4.34% (inactive) | Potency [19]: inactive | activity, negative = inhibition [15]: 9.42% (inactive) | Potency [16]: > 46 µM (inactive) | Potency [17]: inactive | Potency [18]: inactive | activity change, negative = inhibition [1]: 1.87% (inactive) | max response [1, 21]: 22.2% | max response [1, 22]: 24.8%

N=c1ccn2c(n1)OC1C(O)C(CO)OC12 (stereo unspecified)
activity change, negative = inhibition [1]: 3.87% (inactive) and 5.45% (inactive) | max response [1, 21]: 0.631% and 1.94% | max response [1, 22]: 7.88% and 22.5% | Potency [2]: inactive

O=C(O)[C@H]1CCCN(CCC=C(c2ccccc2)c2ccccc2)C1
activity change, negative = inhibition [13]: 3.95% [at 38 µM] (inactive) | activity change, negative = inhibition [14]: -15.6% [at 38 µM] (inactive) | activity, negative = inhibition [15]: 26.3% [at 38 µM] (inactive) | Potency [20]: > 46 µM (inactive) | Potency [16]: > 46 µM (inactive) | Potency [17]: inactive | Potency [18]: inactive | activity change, negative = inhibition [1]: -4.66% (inactive) | max response [1, 21]: -22.7% | max response [1, 22]: -26.7%
